Data on 4 compounds can be found in PubChem BioAssay.

The inhibition is the relative decrease from the control value, in per cent.

Inconclusive results are not listed. Calls of active or inactive are those of the source. Unless noted, no rule for the calls is given here.

Assay [1] can be described thus: yeast TOR pathway RPL19A-GFP modulators, primary screen, cell-based, S. cerevisiae, multiplex flow cytometry (AID 1862; in the data active = percent of DMSO control GFP below about 86%;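 also: lower values mimic rapamycin by blocking the RPL19A rise seen in DMSO cells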). The note with it: S. cerevisiae RPL19A-GFP strain, flow cytometry fluorescence, 3 h; at 10 µM; stronger effect = lower value. On the technique in general: A flow cytometer gives signals particle by particle.
A short description of assay [2]: modulators of MEP2-GFP levels in yeast, primary screen, S. cerevisiae, multiplex flow cytometry (AID 1867;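 active = GFP response, as percent of the DMSO control, above the screen-wide mean plus 3 SD, about 139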;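 also: median GFP channel fluorescence of barcode-gated MEP2-GFP cells measured by flow cytometry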). To be noted: S. cerevisiae MEP2-GFP strain, 3 h, at 10 µM, stronger effect = higher value.
A short description of assay [3]: modulators of CIT2-GFP expression in yeast, primary screen, S. cerevisiae, GFP fusion, multiplex flow cytometry (AID 1870;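 active = percent response above a set limit, the screen-wide mean plus 3 SD, cut at about 130% in these data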;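 also: barcoded CIT2-GFP strain pooled with four other GFP strains with rapamycin as positive control; median GFP fluorescence per well over plate mean of DMSO wells so 100% = DMSO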). To be noted: 3 h, at 10 µM, stronger effect = higher value.
A short description of assay [4]: modulators of LAP4-GFP expression in yeast, primary screen, S. cerevisiae, multiplex flow cytometry (AID 1873;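 active = GFP signal, as percent of the solvent control, above the screen mean plus 3 SD, about 149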). The note with it: 3 h, at 10 µM, stronger effect = higher value.
Assay [5] is described as follows: modulators of AGP1-GFP expression in yeast TOR pathway, primary screen, cell-based, multiplex flow cytometry, S. cerevisiae (AID 1887;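 active = GFP signal above the screen-wide mean plus 3 SD, that is over about 124.5% of the solvent control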;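 also: AGP1-GFP fusion strain of S. cerevisiae within a five-strain barcoded multiplex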). The note with it: 3 h, at 10 µM, stronger effect = higher value.
Assay [6] in a line: inhibitors of CD8+ T cell-vesicle binding, pilot screen, LFA-1/ICAM-1 modulator project, MLPCN validation set, flow cytometry (AID 2523;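 active = response below a set limit, under 55% cells CD8-positive and vesicle-bound, and CD8 cells' 90th-percentile brightness under 279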;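 as to vesicle binding response: mean PE anti-B7-1 fluorescence of CD8+ cells relative to row control; 100% = QL9-loaded vesicles with DMSO vehicle in the same plate row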). To be noted: 2C mouse CD8+ T cells, at 7 µM, stronger effect = lower value; double positive events: measured here: CD8+/vesicle+ event percentage.
Assay [7] addresses Integrin beta-1 (Homo sapiens) + Integrin alpha-4 (Homo sapiens) (UniProt P13612+P05556). Put plainly: inhibition of HUTS-21 binding to VLA-4, pilot screen, VLA-4 allosteric modulator project, U937 cells, HUTS-21 mAb, flow cytometry, validation set (AID 2674;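 active = inhibition above 50%, about 3 SD of the validation set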;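 also: antibody binding induced by the VLA-4 ligand LDV present at three times its Kd; 0% = LDV ligand with antibody and no compound and 100% = antibody without LDV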). The note with it: HUTS-21 LIBS mAb binding, at 6.7 µM, stronger effect = higher value.
The nature of assay [8]: superoxide lowering in aged yeast cells, pilot screen, validation compound set (AID 2706;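 active = superoxide response below 65% of plate, a cut near 3 SD across the whole screen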;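 also: yeast exposed to compound for one week at 30 degrees C before staining; 100% = mean of all compound wells on the same plate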). To be noted: S. cerevisiae aging, superoxide DHE fluorescence; at 10 µM; stronger effect = lower value.
Assay [9] has as its target Beta-adrenergic receptor kinase 1 (Homo sapiens) (UniProt P25098). In words: GRK2 binders displacing RNA aptamer, biochemical, validation, human GRK2, bead flow cytometry (AID 488806;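 active = aptamer binding inhibition above 30%, about 3 SD of noise from non-fluorescent compounds; inactive = inhibition at or below 30%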). To be noted: bead-bound GRK2, FAM-aptamer displacement, at 10 µM, stronger effect = higher value.
In assay [10] the target is Beta-2 adrenergic receptor (Homo sapiens) (UniProt P07550). Put plainly: beta2AR agonists driving receptor internalization, pilot screen, cell-based, FAP fluorogen, flow cytometry, validation set (AID 504459;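 active = percent response above 42, roughly 3 SD of non-fluorescent test compounds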;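 also: agonist-driven loss of surface beta2AR via internalization measured by FAP dye flow cytometry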). The note with it: Am2.2-beta2AR cells, FAP surface receptor flow cytometry; at 10 µM; stronger effect = higher value.
The target in assay [11] is AP-2 complex subunit beta (Homo sapiens) (UniProt P63010). In words: inhibitors of arrestin peptide binding to AP2, pilot screen, biochemical, validation set, GST-AP2 beads, flow cytometry (AID 504541;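 active = inhibition above 54%, about 3 SD of non-fluorescent compounds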;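 also: AP2 carries R879A mutation and is captured from E. coli lysate; bead-bound FITC arrestin peptide fluorescence measuring arrestin peptide binding to AP2; 0% = DMSO wells and 100% = excess unlabeled arrestin peptide control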). To be noted: FITC arrestin peptide, at 10 µM, stronger effect = higher value.
Assay [12] in a line: yeast V-ATPase proton transport modulators, S. cerevisiae, pHLuorin, HTS validation (AID 504600; in the data active = response above about 15%;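 also: plate controls were DMSO for no effect and reference compound for full effect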). The note with it: S. cerevisiae pHLuorin cytosolic pH, at 10 µM, stronger effect = higher value.
In assay [13] the test system is anti-desmoglein-3 scFv antibody binding to human DSG3. In words: inhibitors of anti-DSG3 scFv binding to DSG3, pilot screen, biochemical, validation compound set, bead-based, flow cytometry (AID 588368;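 active = binding below the plate cutoff, the plate median minus 3 SD, with a reading above zero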;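 also: signal is the median channel fluorescence of bead-bound GFP antibody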). The note with it: Protein G beads, DSG3-Fc, scFv-GFP binding, at 10 µM, stronger effect = lower value.
Assay [14] relates to Botulinum neurotoxin type F light chain protease (Clostridium botulinum). Put plainly: Botulinum neurotoxin type F light chain protease inhibition, multiplex microsphere flow cytometry, validation set (AID 588459). The note with it: multiplex microsphere protease substrate cleavage assay, at 10 µM, stronger effect = higher value.
Assay [15] deals with Botulinum neurotoxin type A (Clostridium botulinum) (UniProt P0DPI0). Put plainly: BoNT/A light chain protease inhibitors, biochemical, multiplex microsphere flow cytometry, validation set (AID 588460). To be noted: at 10 µM, stronger effect = higher value.
Assay [16] addresses Lethal factor (Bacillus anthracis) (UniProt P15917). Put plainly: Lethal factor protease inhibitors, Bacillus anthracis, multiplex microsphere cleavage assay, validation set (AID 588461). The note with it: flow cytometry, at 10 µM, stronger effect = higher value.
The nature of assay [17]: inhibitors of fungal efflux pumps CDR1, CDR2, MDR1, pilot screen, validation compound set, multiplex, phenotypic (AID 588506;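 active = efflux inhibition above 0.42, the validation set average plus 4 SD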;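 also: Nile Red retained in cells so higher fluorescence means more efflux inhibition; 0 = negative control wells and 1 = enniatin B 25 µM full block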). The note with it: S. cerevisiae pump-expressing triplex, Nile Red efflux flow cytometry; at 10 µM; stronger effect = higher value.
Assay [18] concerns the target ATP-binding cassette sub-family B member 6 (Homo sapiens) (UniProt Q9NP58). In words: ABCB6 transporter inhibitors, pilot screen, K562-ABCB6 cells, flow cytometry, validation set (AID 588550;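 active = inhibition above the screen-wide mean plus 3 SD, about 51%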;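 also: 0% = DMSO wells and 100% = benzethonium chloride 70 µM positive control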). The note with it: K562-ABCB6 porphyrin accumulation, 1 h, at 10 µM, stronger effect = higher value.
A short description of assay [19]: promoters of myeloid differentiation in arrested cells, primary screen, cell-based, GFP/MAC1 double positive, flow cytometry, validation set (AID 588685;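 active = differentiation response of at least 50%, scaled between solvent and reference control, from cells with both markers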;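 also: compound exposure lasts four days before antibody staining and flow analysis; 0% = DMSO wells and 100% = 5 µM fulvestrant positive control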). To be noted: ER-HoxA9 marrow cells, stronger effect = higher value.

Lethal factor (Bacillus anthracis), sequence (P15917 whole entry, looked up): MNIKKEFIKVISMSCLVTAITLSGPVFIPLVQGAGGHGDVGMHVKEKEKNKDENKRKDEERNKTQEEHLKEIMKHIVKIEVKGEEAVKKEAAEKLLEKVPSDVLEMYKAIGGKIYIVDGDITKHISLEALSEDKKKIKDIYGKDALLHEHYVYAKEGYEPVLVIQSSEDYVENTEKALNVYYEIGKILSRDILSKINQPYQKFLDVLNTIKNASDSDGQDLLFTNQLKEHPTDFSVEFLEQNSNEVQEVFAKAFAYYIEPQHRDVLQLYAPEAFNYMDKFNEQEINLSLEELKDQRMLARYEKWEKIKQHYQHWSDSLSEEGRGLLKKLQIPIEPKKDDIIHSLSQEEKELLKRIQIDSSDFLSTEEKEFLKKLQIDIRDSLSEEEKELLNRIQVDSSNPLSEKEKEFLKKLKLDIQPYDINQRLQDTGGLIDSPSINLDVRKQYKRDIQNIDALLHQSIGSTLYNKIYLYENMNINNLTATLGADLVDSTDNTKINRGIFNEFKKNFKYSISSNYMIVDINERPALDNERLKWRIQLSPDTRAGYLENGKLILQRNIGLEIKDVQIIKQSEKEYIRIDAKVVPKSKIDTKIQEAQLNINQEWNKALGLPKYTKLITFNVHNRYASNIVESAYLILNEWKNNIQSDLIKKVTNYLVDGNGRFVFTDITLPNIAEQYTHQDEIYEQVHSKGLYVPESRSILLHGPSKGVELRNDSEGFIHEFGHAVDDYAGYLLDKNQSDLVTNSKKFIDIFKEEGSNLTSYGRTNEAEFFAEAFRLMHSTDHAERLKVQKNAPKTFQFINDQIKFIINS
Integrin beta-1 (Homo sapiens) + Integrin alpha-4 (Homo sapiens), sequence (P05556 whole entry, looked up): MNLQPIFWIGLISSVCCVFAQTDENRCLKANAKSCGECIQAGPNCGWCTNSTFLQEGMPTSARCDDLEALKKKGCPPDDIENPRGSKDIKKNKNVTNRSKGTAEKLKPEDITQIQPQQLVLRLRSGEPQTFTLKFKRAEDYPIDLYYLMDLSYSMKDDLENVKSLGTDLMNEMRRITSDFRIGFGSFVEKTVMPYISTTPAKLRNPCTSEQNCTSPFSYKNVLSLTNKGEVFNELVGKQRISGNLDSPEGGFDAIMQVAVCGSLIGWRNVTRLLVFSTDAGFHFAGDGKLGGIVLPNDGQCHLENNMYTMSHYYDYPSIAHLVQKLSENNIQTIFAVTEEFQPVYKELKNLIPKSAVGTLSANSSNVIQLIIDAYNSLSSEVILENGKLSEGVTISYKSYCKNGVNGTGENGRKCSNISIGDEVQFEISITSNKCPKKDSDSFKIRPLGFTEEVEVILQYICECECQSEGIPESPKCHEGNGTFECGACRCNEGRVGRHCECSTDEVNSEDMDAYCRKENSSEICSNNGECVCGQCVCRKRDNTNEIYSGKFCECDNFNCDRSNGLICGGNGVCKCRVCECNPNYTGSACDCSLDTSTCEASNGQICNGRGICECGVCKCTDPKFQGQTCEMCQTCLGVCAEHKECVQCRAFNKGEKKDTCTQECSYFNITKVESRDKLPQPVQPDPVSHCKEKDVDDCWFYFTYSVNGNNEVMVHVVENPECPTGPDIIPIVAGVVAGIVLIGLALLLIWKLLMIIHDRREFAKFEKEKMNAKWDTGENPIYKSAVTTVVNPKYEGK
Integrin beta-1 (Homo sapiens) + Integrin alpha-4 (Homo sapiens), sequence (P13612 whole entry, looked up): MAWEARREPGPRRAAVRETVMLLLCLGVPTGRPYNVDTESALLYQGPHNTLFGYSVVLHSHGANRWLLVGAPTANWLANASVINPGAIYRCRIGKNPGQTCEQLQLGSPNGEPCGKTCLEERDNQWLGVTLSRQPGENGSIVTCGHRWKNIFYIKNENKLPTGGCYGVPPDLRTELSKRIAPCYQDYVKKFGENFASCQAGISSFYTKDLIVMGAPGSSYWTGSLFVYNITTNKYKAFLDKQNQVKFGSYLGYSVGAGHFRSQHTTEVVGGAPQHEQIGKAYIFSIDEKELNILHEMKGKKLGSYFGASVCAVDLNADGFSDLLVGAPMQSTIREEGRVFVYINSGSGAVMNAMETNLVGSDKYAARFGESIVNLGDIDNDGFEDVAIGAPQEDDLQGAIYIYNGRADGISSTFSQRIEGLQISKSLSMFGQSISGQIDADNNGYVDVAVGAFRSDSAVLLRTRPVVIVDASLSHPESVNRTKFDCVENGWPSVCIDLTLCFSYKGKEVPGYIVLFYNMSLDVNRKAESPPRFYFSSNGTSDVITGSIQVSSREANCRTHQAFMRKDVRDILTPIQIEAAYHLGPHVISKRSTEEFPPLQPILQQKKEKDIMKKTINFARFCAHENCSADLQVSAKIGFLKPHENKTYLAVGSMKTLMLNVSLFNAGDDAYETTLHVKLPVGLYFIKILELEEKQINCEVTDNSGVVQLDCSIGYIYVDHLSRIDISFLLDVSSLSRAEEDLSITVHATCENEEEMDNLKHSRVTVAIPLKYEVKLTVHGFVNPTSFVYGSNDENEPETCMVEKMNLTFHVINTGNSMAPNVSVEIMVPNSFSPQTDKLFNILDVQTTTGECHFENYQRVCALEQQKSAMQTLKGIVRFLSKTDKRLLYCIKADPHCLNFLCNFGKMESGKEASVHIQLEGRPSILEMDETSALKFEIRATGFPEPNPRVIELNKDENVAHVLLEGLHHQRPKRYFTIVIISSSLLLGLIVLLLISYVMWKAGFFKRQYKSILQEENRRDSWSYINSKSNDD
Beta-2 adrenergic receptor (Homo sapiens), sequence (P07550 whole entry, looked up): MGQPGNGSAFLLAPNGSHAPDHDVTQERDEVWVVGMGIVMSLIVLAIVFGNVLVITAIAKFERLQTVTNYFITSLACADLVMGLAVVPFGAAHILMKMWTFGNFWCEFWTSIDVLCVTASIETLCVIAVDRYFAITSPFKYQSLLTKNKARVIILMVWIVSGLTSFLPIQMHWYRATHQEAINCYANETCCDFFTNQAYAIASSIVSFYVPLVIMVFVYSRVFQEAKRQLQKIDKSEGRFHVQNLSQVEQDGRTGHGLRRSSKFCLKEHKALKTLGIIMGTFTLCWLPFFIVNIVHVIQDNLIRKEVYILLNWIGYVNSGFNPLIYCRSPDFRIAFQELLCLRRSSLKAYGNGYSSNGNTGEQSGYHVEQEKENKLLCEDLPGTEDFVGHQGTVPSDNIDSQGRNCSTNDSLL
Botulinum neurotoxin type A (Clostridium botulinum), sequence (P0DPI0 whole entry, looked up): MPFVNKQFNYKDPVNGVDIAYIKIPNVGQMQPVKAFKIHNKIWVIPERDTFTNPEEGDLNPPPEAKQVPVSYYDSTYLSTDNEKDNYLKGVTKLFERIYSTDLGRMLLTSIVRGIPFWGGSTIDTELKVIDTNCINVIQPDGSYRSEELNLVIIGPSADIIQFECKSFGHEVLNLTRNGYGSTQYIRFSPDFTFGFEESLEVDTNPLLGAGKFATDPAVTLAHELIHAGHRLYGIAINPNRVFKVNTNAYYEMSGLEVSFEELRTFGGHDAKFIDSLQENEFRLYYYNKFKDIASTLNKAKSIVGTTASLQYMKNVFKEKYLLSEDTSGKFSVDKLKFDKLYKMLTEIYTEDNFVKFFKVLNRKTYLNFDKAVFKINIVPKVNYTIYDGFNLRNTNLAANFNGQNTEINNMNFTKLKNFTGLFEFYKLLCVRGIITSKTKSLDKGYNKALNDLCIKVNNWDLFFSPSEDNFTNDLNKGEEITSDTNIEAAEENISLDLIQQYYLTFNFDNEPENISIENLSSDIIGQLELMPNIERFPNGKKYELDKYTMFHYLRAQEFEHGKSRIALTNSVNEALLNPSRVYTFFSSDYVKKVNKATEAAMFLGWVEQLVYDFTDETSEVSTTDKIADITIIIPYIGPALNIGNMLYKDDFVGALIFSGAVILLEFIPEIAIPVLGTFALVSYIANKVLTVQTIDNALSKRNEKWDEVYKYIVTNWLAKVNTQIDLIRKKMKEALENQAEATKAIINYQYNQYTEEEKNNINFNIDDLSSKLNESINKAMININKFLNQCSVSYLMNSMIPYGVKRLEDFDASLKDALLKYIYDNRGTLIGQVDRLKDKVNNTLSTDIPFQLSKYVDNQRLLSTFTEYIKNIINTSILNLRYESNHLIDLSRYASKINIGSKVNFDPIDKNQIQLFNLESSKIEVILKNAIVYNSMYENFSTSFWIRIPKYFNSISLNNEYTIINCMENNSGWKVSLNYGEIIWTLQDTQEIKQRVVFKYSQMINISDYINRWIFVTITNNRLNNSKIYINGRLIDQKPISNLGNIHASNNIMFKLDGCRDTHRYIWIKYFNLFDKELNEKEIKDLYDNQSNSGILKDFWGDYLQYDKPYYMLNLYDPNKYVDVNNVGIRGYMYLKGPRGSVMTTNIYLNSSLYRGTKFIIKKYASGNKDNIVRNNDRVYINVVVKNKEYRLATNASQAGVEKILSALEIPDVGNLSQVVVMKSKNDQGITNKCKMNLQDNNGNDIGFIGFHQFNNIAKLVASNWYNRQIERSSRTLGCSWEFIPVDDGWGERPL
Beta-adrenergic receptor kinase 1 (Homo sapiens), sequence (P25098 whole entry, looked up): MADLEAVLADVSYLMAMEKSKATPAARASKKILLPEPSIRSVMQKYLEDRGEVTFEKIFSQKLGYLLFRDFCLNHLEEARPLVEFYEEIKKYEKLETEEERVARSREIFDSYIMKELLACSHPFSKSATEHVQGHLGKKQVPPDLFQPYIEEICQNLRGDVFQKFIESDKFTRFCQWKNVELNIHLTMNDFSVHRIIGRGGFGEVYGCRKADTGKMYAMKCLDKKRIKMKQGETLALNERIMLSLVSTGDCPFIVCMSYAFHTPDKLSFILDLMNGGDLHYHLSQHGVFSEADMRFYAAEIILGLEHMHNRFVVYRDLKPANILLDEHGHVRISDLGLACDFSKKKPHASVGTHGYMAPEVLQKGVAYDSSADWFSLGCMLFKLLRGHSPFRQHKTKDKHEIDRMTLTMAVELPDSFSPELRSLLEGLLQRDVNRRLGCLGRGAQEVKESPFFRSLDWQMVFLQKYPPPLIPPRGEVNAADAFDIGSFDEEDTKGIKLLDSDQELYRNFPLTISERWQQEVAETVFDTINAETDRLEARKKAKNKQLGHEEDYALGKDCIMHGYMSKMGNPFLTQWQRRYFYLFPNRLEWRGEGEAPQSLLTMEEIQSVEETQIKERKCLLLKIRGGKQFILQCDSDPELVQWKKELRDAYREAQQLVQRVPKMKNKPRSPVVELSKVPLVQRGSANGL

In the case of `COc1ccc(OC)c([C@@H](O)[C@H](C)NC(C)(C)C)c1`, the percent of DMSO control GFP in assay [1] was 100% (inactive). Moreover, the GFP response vs DMSO was 102% (inactive) in assay [2] and 91.5% (inactive) in assay [4]. In assay [3], the percent response of DMSO control is 94.5% (inactive). In addition, the GFP response, % of DMSO in assay [5] is 88.8% (inactive). Moreover, in assay [6], the double positive events was 62%. In addition, in [6], the vesicle binding response was 157% (inactive). Moreover, the inhibition is -6.45% (inactive) in assay [7]; -6.97% (inactive) in [11]; -0.4% (inactive) in assay [14]; -1.1% (inactive) in [15]; 1.4% (inactive) in assay [16]; 18% (inactive) in assay [18]. In assay [8], the superoxide response (% of plate) is 102% (inactive). For the same compound, in [9], the aptamer binding inhibition was 0% (inactive). Besides, the response in assay [10] is 14.8% (inactive); in assay [12], 0.56% (inactive). Besides, the binding (% of control) in assay [13] was 106% (inactive). Moreover, the efflux inhibition (fraction of control) in [17] is 0.28 (inactive). In addition, the differentiation response in [19] is -6.03% (inactive).

`CC(C)CCC1(CN2CCCC2=O)C(=O)NC(=O)NC1=O`: the percent of DMSO control GFP in assay [1] is 95.4% (inactive). The GFP response vs DMSO in assay [2] is 105% (inactive); in assay [4] it was 120% (inactive). Further, the percent response of DMSO control in assay [3] is 86.3% (inactive). Moreover, in assay [5], the GFP response, % of DMSO is 101% (inactive). Besides, the double positive events in [6] was 58.9%. Moreover, in assay [6], the vesicle binding response is 219% (inactive). Further, the inhibition was 0.94% (inactive) in [7]; -2.03% (inactive) in assay [11]; 2.3% (inactive) in [14]; 0.7% (inactive) in assay [15]; -0.7% (inactive) in assay [16]; 5% (inactive) in [18]. Moreover, in [8], the superoxide response (% of plate) was 97.2% (inactive). Moreover, the aptamer binding inhibition in assay [9] is 1% (inactive). Also, the response in assay [10] was 5.39% (inactive); in [12] it was -6.71% (inactive). For the same compound, the binding (% of control) in assay [13] is 98.4% (inactive). Moreover, the efflux inhibition (fraction of control) in assay [17] was 0.12 (inactive). Also, the differentiation response in [19] was 45.6% (inactive).

On to `C[C@@]1(CO)[C@H](O)CC[C@@]2(C)[C@H]1CC[C@H]1C[C@@H]3C[C@@]12CC[C@]3(O)CO`, for which the percent of DMSO control GFP in assay [1] is 105% (inactive). The GFP response vs DMSO in [2] is 106% (inactive); in assay [4], 103% (inactive). Besides, the percent response of DMSO control in assay [3] is 102% (inactive). Moreover, in assay [5], the GFP response, % of DMSO was 99.3% (inactive). In assay [6], this compound had a double positive events of 62.9%. In assay [6], the vesicle binding response is 225% (inactive). In addition, the inhibition in assay [7] was 17.7% (inactive); in assay [11] it was 54.5% (active); in assay [14], 4.1% (inactive); in assay [15], 1% (inactive); in [16], -0.5% (inactive); in assay [18], 6% (inactive). Also, in assay [8], the superoxide response (% of plate) is 102% (inactive). Further, in assay [9], the aptamer binding inhibition is 0% (inactive). The response in assay [10] was 0.18% (inactive); in [12], 3.03% (inactive). The binding (% of control) in [13] is 100% (inactive). For the same compound, in assay [17], the efflux inhibition (fraction of control) is -0.04 (inactive). Besides, the differentiation response in [19] is -1.65% (inactive).

In the case of `O=c1c2ccccc2[se]n1-c1ccccc1`, the percent of DMSO control GFP in [1] is 99.6% (inactive). The values for the GFP response vs DMSO in assay [2] and in assay [4] were 94.6% (inactive) and 94.4% (inactive), respectively. For the same compound, in [3], the percent response of DMSO control is 110% (inactive). In addition, the GFP response, % of DMSO in assay [5] was 99.2% (inactive). In assay [6], this compound yielded a double positive events of 57.5%. Besides, in [6], the vesicle binding response was 111% (inactive). Also, the inhibition in assay [7] was 15.4% (inactive); in assay [11], 116% (active); in assay [14], 33.2% (active); in [15], 92.6% (active); in [16], -9.3% (inactive); in assay [18], 5% (inactive). For the same compound, in assay [8], the superoxide response (% of plate) was 120% (inactive). Besides, in [9], the aptamer binding inhibition was 5% (inactive). Besides, the results for the response in assay [10] and in [12] were 12.7% (inactive) and -0.76% (inactive), respectively. The binding (% of control) in assay [13] was 9.72% (active). Also, in assay [17], the efflux inhibition (fraction of control) was 37.3 (active). For the same compound, the differentiation response in assay [19] is 0.41% (inactive).
